Reference: PubChem BioAssay (NCI)
Compounds without any hit were thinned out: in the full panel of roughly 79,000, 15% have a hit. Activity calls are given as the source filed them. No stated cut-off is given here; in the data, active means growth inhibition above about 70%; inactive means the rest.

experiment: NCI Yeast Anticancer Drug Screen. Data for the cln2 rad14 strain (AID 165);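 further: 0% = growth equal to vehicle treated cultures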; conditions: S. cerevisiae cln2 rad14 strain, at 50.0 µM, active compounds read high
In short: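 The screen exposed genetically defined yeast (cln2 rad14) to test compounds and scored growth inhibition relative to vehicle-treated controls.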

| SMILES | growth inhibition |
| --- | --- |
| CC(=O)C1SCC[S+]1C (stereo not given) | 13.4% (inactive) |
| C=CS(=O)(=O)c1ccc(NC(=O)Nc2ccc(Cl)cc2)cc1 | 12.8% (inactive) |
| Cc1ccc(C(=O)C2CC2c2ccccc2)cc1 (stereo not given) | -38% (inactive) |
| O=C1NCC2Cc3ccccc3C(c3ccccc3)=C12 (stereo not given) | -6.15% (inactive) |
| OCCOc1ccc(Cl)cc1Cl | -2.85% (inactive) |
| Nn1c(=S)[nH]nc(/C=C/c2ccc3c(c2)OCO3)c1=O | -19.1% (inactive) |
| CCCS(=O)(=O)CCC(=O)c1cccs1 | -19% (inactive) |
| COC(=O)C(=C/c1ccc(OC)cc1)/C(C(=O)O)=C(/C)c1ccccc1 | -11.2% (inactive) |
| O=C1CC(C2OCOC3COCOC32)CC(=O)N1 (stereo not given) | 2.3% (inactive) |
| O=C(CCl)Nc1ccc(O)c2ccccc12 | 9.95% (inactive) |
| CCN(CC)CCCNc1cc(O)cc2cccnc12 | 2.6% (inactive) |
| CC12CC3CC(C)(C1)CC(N=[N+]=[N-])(C3)C2 | 6.15% (inactive) |
| C=C1C(=O)O[C@H]2/C=C(/C)C3=CC(=O)[C@@](C)(C[C@@H](OC(=O)/C(C)=C\C)C12)O3 (stereo not given in full) | 64.8% (inactive) |
| CSC1(C)C(=O)Nc2cc(C(F)(F)F)ccc21 (stereo not given) | 17.4% (inactive) |
| O=C1CC2C(=O)N(Cc3ccccc3)C(=O)C2C(=O)N1 (stereo not given) | 1.85% (inactive) |
| COc1ccc(N2CCN(CC(O)COc3ccc(Cl)cc3)CC2)cc1 (stereo not given) | 14.9% (inactive) |
| CC(C)=Cc1cc(C(=O)Nc2ccc(Cl)c(Cl)c2)nc(N)n1 | -0.5% (inactive) |
| Cc1cc(C)c2c(=O)c3c(oc2c1)O[C@@](C)(CO)C[C@@H]3c1ccccc1 | 6.05% (inactive) |
| COc1ccc(C2=C/C(=C/c3cccs3)C(=O)O2)cc1 | -36.9% (inactive) |
| N#CC(=C1c2ccccc2-c2ccccc21)c1ccccc1 | -2.65% (inactive) |

| SMILES | growth inhibition |
| --- | --- |
| Cc1ccccc1NC(=O)NN | 10.8% (inactive) |
| CCC(C)N(C(C)=O)C(C)CC (stereo not given) | 15.2% (inactive) |
| CC(C)(Oc1ccc(Cl)cc1)C(=O)NC1CC(C)(C)N(O)C(C)(C)C1 | -48.5% (inactive) |
| c1ccc(N=C2N=c3ccccc3=C2c2c(Nc3ccccc3)[nH]c3ccccc23)cc1 | -27.1% (inactive) |
| CC(C)N(CC(=O)NC(=O)c1ccccc1)Cc1ccccc1 | -30.1% (inactive) |
| Nc1nc2c(nc(OCc3ccccc3)n2C2OC(CO)C(O)C2O)c(=O)[nH]1 (stereo not given) | 8.95% (inactive) |
| Clc1cnnc(Cl)c1N/N=C/c1ccco1 | -43.2% (inactive) |
| COc1ccc(C(=O)O/N=C2/CCC/C2=C\c2ccccc2)cc1 | 26.4% (inactive) |
| COC(=O)c1nnn(-c2c(C)cccc2C(C)C)c1C(=O)c1ccccc1 | -7.6% (inactive) |
| O=C1O[C@@H](c2ccccc2)C[C@@H]1CN1CCOCC1 | 26.1% (inactive) |
| Cc1ccc2c(c1)C(C(C)C)CCC2(C)C (stereo not given) | 4.85% (inactive) |
| CC1(O)c2ccccc2-c2nc3ccccc3nc21 (stereo not given) | -11.8% (inactive) |
| Nc1cccc(=O)[nH]1 | 3.7% (inactive) |
| CCCCc1c2c(nc3c1CCC/C3=C\c1ccccc1)C(=O)CCC2 | 12.2% (inactive) |
| Cn1ncc2c(=S)nc[nH]c21 | -18.2% (inactive) |
| CCC1(C(Cl)(Cl)Cl)C=CC(=O)C=C1 | 12.8% (inactive) |
| O=C(O)C1OC1(c1ccccc1Cl)c1ccccc1Cl (stereo not given) | 1.55% (inactive) |
| O=S(=O)(CS(=O)(=O)c1ccccc1Br)c1ccccc1Br | 13% (inactive) |
| Cc1nc2c(Cl)cc(Cl)cc2c(Cl)c1CCCl | 18.9% (inactive) |
| CC(C)CCCC(C)C1CCC2C3CC=C4CC(OC5CCC6(C)C(=CCC7C6CCC6(C)C(C(C)CCCC(C)C)CCC76)C5)CCC4(C)C3CCC12C (stereo not given) | -10.7% (inactive) |

experiment: NCI Yeast Anticancer Drug Screen. Data for the bub3 strain (AID 167); conditions: S. cerevisiae bub3 mutant strain, at 50.0 µM, active compounds read high
In short: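 Readout: yeast growth inhibition, expressed relative to vehicle-only wells. The test organism is a mutant strain from a panel with lesions in DNA repair or checkpoint genes.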

| SMILES | growth inhibition |
| --- | --- |
| CC(=O)C1SCC[S+]1C (stereo not given) | -9.2% (inactive) |
| C=CS(=O)(=O)c1ccc(NC(=O)Nc2ccc(Cl)cc2)cc1 | 1.25% (inactive) |
| Cc1ccc(C(=O)C2CC2c2ccccc2)cc1 (stereo not given) | -0.95% (inactive) |
| O=C1NCC2Cc3ccccc3C(c3ccccc3)=C12 (stereo not given) | -3.9% (inactive) |
| OCCOc1ccc(Cl)cc1Cl | -0.8% (inactive) |
| Nn1c(=S)[nH]nc(/C=C/c2ccc3c(c2)OCO3)c1=O | 6.35% (inactive) |
| CCCS(=O)(=O)CCC(=O)c1cccs1 | -1.85% (inactive) |
| COC(=O)C(=C/c1ccc(OC)cc1)/C(C(=O)O)=C(/C)c1ccccc1 | -18.6% (inactive) |
| O=C1CC(C2OCOC3COCOC32)CC(=O)N1 (stereo not given) | -12.8% (inactive) |
| O=C(CCl)Nc1ccc(O)c2ccccc12 | 5.85% (inactive) |
| CCN(CC)CCCNc1cc(O)cc2cccnc12 | 2.3% (inactive) |
| CC12CC3CC(C)(C1)CC(N=[N+]=[N-])(C3)C2 | -0.8% (inactive) |
| C=C1C(=O)O[C@H]2/C=C(/C)C3=CC(=O)[C@@](C)(C[C@@H](OC(=O)/C(C)=C\C)C12)O3 (stereo not given in full) | 77.9% (active) |
| CSC1(C)C(=O)Nc2cc(C(F)(F)F)ccc21 (stereo not given) | 2% (inactive) |
| O=C1CC2C(=O)N(Cc3ccccc3)C(=O)C2C(=O)N1 (stereo not given) | -3.1% (inactive) |
| COc1ccc(N2CCN(CC(O)COc3ccc(Cl)cc3)CC2)cc1 (stereo not given) | 13.8% (inactive) |
| CC(C)=Cc1cc(C(=O)Nc2ccc(Cl)c(Cl)c2)nc(N)n1 | -41.8% (inactive) |
| Cc1cc(C)c2c(=O)c3c(oc2c1)O[C@@](C)(CO)C[C@@H]3c1ccccc1 | 12% (inactive) |
| COc1ccc(C2=C/C(=C/c3cccs3)C(=O)O2)cc1 | 3.75% (inactive) |
| N#CC(=C1c2ccccc2-c2ccccc21)c1ccccc1 | 2.75% (inactive) |

| SMILES | growth inhibition |
| --- | --- |
| Cc1ccccc1NC(=O)NN | -16.6% (inactive) |
| CCC(C)N(C(C)=O)C(C)CC (stereo not given) | 2% (inactive) |
| CC(C)(Oc1ccc(Cl)cc1)C(=O)NC1CC(C)(C)N(O)C(C)(C)C1 | -43.2% (inactive) |
| c1ccc(N=C2N=c3ccccc3=C2c2c(Nc3ccccc3)[nH]c3ccccc23)cc1 | -4.7% (inactive) |
| CC(C)N(CC(=O)NC(=O)c1ccccc1)Cc1ccccc1 | -1.5% (inactive) |
| Nc1nc2c(nc(OCc3ccccc3)n2C2OC(CO)C(O)C2O)c(=O)[nH]1 (stereo not given) | 0.5% (inactive) |
| Clc1cnnc(Cl)c1N/N=C/c1ccco1 | -6.7% (inactive) |
| COc1ccc(C(=O)O/N=C2/CCC/C2=C\c2ccccc2)cc1 | 10.9% (inactive) |
| COC(=O)c1nnn(-c2c(C)cccc2C(C)C)c1C(=O)c1ccccc1 | -23.8% (inactive) |
| O=C1O[C@@H](c2ccccc2)C[C@@H]1CN1CCOCC1 | 3.15% (inactive) |
| Cc1ccc2c(c1)C(C(C)C)CCC2(C)C (stereo not given) | -0.6% (inactive) |
| CC1(O)c2ccccc2-c2nc3ccccc3nc21 (stereo not given) | -0.35% (inactive) |
| Nc1cccc(=O)[nH]1 | 9.45% (inactive) |
| CCCCc1c2c(nc3c1CCC/C3=C\c1ccccc1)C(=O)CCC2 | 30.6% (inactive) |
| Cn1ncc2c(=S)nc[nH]c21 | 2.65% (inactive) |
| CCC1(C(Cl)(Cl)Cl)C=CC(=O)C=C1 | 4.7% (inactive) |
| O=C(O)C1OC1(c1ccccc1Cl)c1ccccc1Cl (stereo not given) | -3.3% (inactive) |
| O=S(=O)(CS(=O)(=O)c1ccccc1Br)c1ccccc1Br | 1.95% (inactive) |
| Cc1nc2c(Cl)cc(Cl)cc2c(Cl)c1CCCl | 39.6% (inactive) |
| CC(C)CCCC(C)C1CCC2C3CC=C4CC(OC5CCC6(C)C(=CCC7C6CCC6(C)C(C(C)CCCC(C)C)CCC76)C5)CCC4(C)C3CCC12C (stereo not given) | -1.75% (inactive) |
